From PubChem BioAssay
Only a selection was taken, and hits are over-represented in it overall.
Pf Dd2 growth = blocks in vitro growth of P. falciparum Dd2; P. falciparum Dd2 growth, SYBR Green, 72 h; Potency, µM (doses to about 28.9 µM), inactives show top-dose activity, negative = inhibition, most hits filed as inhibitors; 4.3% of 120,000 active; AID 1347417; active = well fitted inhibition curve with a large enough effect;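 note: plate controls were DMSO vehicle for no effect and reference drug for full effect; nearly all actives have a fitted effect of over 65% in size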
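Readout: SYBR Green fluorescence, 485 nm excitation, 535 nm emission, after ~16 h lysis at 37C. Before that, Dd2-infected red cells (2.5% hematocrit) grew 72 h with compound, 29 uM top final concentration.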
* = called active by the depositor; i = inactive; [ ] = another dose, or the depositor's remark. Potency is the fitted concentration of half-maximal effect.

SMILES	Pf Dd2 growth
Cc1ccc(OCc2nc(C3CCNC3)no2)cc1 (stereo unspecified)	-1%
CS(=O)(=O)NC1CCN(c2cc(C3CC(N)C3)nc(N)n2)CC1 (stereo unspecified)	0%
COCCc1nn2c(=O)cc(COC(=O)c3cccs3)nc2s1	45%[5.79 µM]
COCc1cn([C@H]2CO[C@H]3[C@@H]2OC[C@@H]3N)nn1	6%[44.1 µM]
CC(=O)N1CC2(CCCN2Cc2cccc(C(N)=O)c2)Cc2ccccc21 (stereo unspecified)	-5%
CS(=O)(=O)N1CCC(C2CCN(Cc3ccsc3)C2)CC1 (stereo unspecified)	i
COc1ccc(-c2noc([C@@H]3CCCN3C3CCCCC3)n2)cn1	i
CC(C)OCc1cc(CN2CCN(c3ccccc3)CC2)c(O)c2ncccc12	2.5µM*
COc1ccccc1Nc1ncc2c(n1)CN([S+](=O)([O-])c1ccccc1)CCN2	9%[44.1 µM]
COc1cccc(CC(=O)N[C@H](C)c2onc(-c3ccc(F)cc3)c2C(=O)O)c1	-19%[44.1 µM]
Cn1nc(-c2ccccc2F)c2cc(C(=O)NCc3ccc(Cl)cc3)sc21	i
Cc1cc(C)n(Cc2ccc(C(=O)N3CCC(N4C[C@H](O)C[C@H]4C(=O)NC4CCCCC4)CC3)o2)n1	5µM*
C#CCN1C(=O)C(O)(CC(=O)c2ccc(OC)c(OC)c2)c2cc(Br)ccc21 (stereo unspecified)	-15%
CC(C)CCNC(=O)C1CCC(CNS(=O)(=O)c2cccc3nsnc23)CC1 (stereo unspecified)	3.2µM*
Cc1ccc(S(=O)(=O)N(C)Cc2cccc(C(F)(F)F)c2)cc1	-21%
COc1ccccc1N1CCCc2ncc(C(=O)N3CC[S+](=O)([O-])CC3)cc21	58%[44.1 µM]
CN(C1CCc2nn(C)c(=O)n2CC1)S(=O)(=O)c1ccc2c(c1)CCC2 (stereo unspecified)	i
